Measurements reported in PubChem BioAssay (NCATS).
Records with an inconclusive call do not appear. Active and inactive are the calls of the source. Calls come from the whole dose curve; as a rule, active = well fitted cell-killing curve with a large enough effect; inconclusive = small, poorly fitted or top-dose-only effect, or effect the other way; inactive = flat fitted curve, though single readings scatter.

Tests used:
Assay in all cases: Primary qHTS to identify gynecologic anti-cancer compounds using libraries of approved drugs and bioactive compounds (AID 1345084); note: nearly all actives have a fitted effect of over 55% in size
C33A = settings: Gynecologic cancer cell panel viability, ATPlite luminescence, 48 h; series mostly up to 57.5 µM
Summary of the method: (§1)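 Cell viability after 48 h drug treatment, ATPlite luminescence readout; five doses.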

CAOV3 = settings: Gynecologic cancer cell panel viability, ATPlite luminescence, 48 h; series mostly up to 57.5 µM
Summary of the method: as §1

CASKI = settings: Gynecologic cancer cell panel viability, ATPlite luminescence, 48 h; series mostly up to 57.5 µM
Summary of the method: as §1

Es-2 = settings: Gynecologic cancer cell panel viability, ATPlite luminescence, 48 h; series mostly up to 57.5 µM
Summary of the method: as §1

HeLa = settings: Gynecologic cancer cell panel viability, ATPlite luminescence, 48 h; series mostly up to 57.5 µM
Summary of the method: as §1

Hek293T = settings: Gynecologic cancer cell panel viability, ATPlite luminescence, 48 h, control line for the selectivity index; series mostly up to 57.5 µM
Summary of the method: as §1

JEG-3 = settings: Gynecologic cancer cell panel viability, ATPlite luminescence, 48 h; series mostly up to 57.5 µM
Summary of the method: as §1

OV90 = settings: Gynecologic cancer cell panel viability, ATPlite luminescence, 48 h; series mostly up to 57.5 µM
Summary of the method: as §1

PA-1 = settings: Gynecologic cancer cell panel viability, ATPlite luminescence, 48 h; series mostly up to 57.5 µM
Summary of the method: as §1

SKOV3 = settings: Gynecologic cancer cell panel viability, ATPlite luminescence, 48 h; series mostly up to 57.5 µM
Summary of the method: as §1

Tov-21-G = settings: Gynecologic cancer cell panel viability, ATPlite luminescence, 48 h; series mostly up to 57.5 µM
Summary of the method: as §1

Tov112D = settings: Gynecologic cancer cell panel viability, ATPlite luminescence, 48 h; series mostly up to 57.5 µM
Summary of the method: as §1

Measured: Potency

CC1=C2C(O)C(=O)OC(c3ccoc3)C2(C)CCC1O (stereo unspecified)
inactive: all assays above

CC(C)=CCC/C(C)=C/Cc1ccc(O)c(C2OC(=O)c3cc(C(=O)O)cc(O)c32)c1O (stereo unspecified)
inactive: all assays above

CC(O)CCC1C(CO[C@@H]2O[C@H](CO)[C@@H](O)[C@H](O)[C@H]2O)CC(O)CC1(C)C (stereo partly specified)
inactive: all assays above

CC1C=CC2CCCCC2C1CCC1CC(O)CC(=O)O1 (stereo unspecified)
inactive: all assays above

C=C1[C@H](OC(C)=O)[C@H]2[C@@H](OC(C)=O)[C@](C)(OC(C)=O)C[C@]2(OC(C)=O)C(=O)[C@H](C)/C=C/C(C)(C)C(=O)[C@H](OC(=O)C(C)CC)[C@H]1OC(C)=O (stereo partly specified)
inactive: all assays above

C/C1=C\CC[C@]2(C)O[C@@H]2[C@H](O)[C@H](C(C)C)[C@H](OC(=O)/C=C/c2ccccc2)C1
inactive: all assays above

C/C(=C\CC[C@@H](C)[C@H]1CC(O)[C@@]2(C)C3CC[C@H]4C(C)(C)[C@@H](OC5OCC(O)C(O)C5OC5OC(CO)C(O)C(O)C5O)CC[C@@]45C[C@@]35CC(O)[C@]12C)C(=O)O (stereo partly specified)
inactive: all assays above

c1ccc(-c2ncc(CN3CCN(c4ncccn4)CC3)[nH]2)cc1
inactive: all assays above

Cc1cc(Nc2nc(NC(C)c3ncc(F)cn3)ncc2Cl)n[nH]1 (stereo unspecified)
inactive: all assays above

CC1(C)CCCC2(C)C1CC=C1C(=O)OC(O)C12O (stereo unspecified)
inactive: all assays above

CCc1c(-c2ccccc2)c(-c2ccccc2)nn1-c1ccccc1-c1cccc(OCC(=O)O)c1
inactive: all assays above

CC1(C)CC2C(O)c3cocc3CC(C)(O)C2C1 (stereo unspecified)
inactive: all assays above

CC(=O)c1ccc(O[C@@H]2O[C@H](CO)[C@@H](O)[C@H](O)[C@H]2O)cc1
inactive: all assays above
